CYP2C19 act: human CYP2C19 activators, primary screen, biochemical, luminescence; Cytochrome P450 2C19 (Homo sapiens), P33261; recombinant CYP2C19, luciferin-H EGE luminescence; stronger effect = higher value; 0 = fully inhibited enzyme, 1 = untreated enzyme; activation factor at 5 µM; 96,000 tested, under 10 active; AID 1025, 2008;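 active = activation factor of at least 2 at 5 µM in the primary screen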;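 note: 0 = wells with 2.5 mM tranylcypromine and 1 = vehicle-only wells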
CYP2C9 inhib: blockers of cytochrome P450 2C9 activity – biochemical, luminescence, ADME assay, primary screen; AID 777, 2007; P11712; inhibition, % at 5 µM; CYP2C9 Supersomes, luciferin-H conversion; actives 20% (n = 96,000);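 active = blocking of liver enzyme CYP2C9 beyond about 50% at 5 µM, limit read from the data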
Target sequence (P11712 whole entry, looked up): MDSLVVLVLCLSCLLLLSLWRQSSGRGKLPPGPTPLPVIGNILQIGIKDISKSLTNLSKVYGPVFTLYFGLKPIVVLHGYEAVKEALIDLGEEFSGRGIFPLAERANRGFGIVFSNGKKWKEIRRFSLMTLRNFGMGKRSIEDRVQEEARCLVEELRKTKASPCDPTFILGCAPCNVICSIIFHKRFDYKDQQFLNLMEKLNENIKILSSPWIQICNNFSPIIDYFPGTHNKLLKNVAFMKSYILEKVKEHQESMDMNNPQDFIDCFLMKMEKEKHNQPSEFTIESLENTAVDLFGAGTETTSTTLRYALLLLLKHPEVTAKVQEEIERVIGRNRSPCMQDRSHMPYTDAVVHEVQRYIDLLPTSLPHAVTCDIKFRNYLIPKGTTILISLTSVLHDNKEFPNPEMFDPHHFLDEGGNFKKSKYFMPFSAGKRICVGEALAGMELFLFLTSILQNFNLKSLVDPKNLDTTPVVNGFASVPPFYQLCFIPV
CYP2C19 inh: blockers of cytochrome P450 2C19 activity – biochemical, luminescence, ADME assay, primary screen; actives 21% (n = 96,000); CYP2C19 Supersomes, luciferin-H EGE luminescence, 30 min; inhibition, % at 5 µM; P33261;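 active = CYP2C19 inhibition above a set limit at 5 µM in the primary screen, cut at about 50% in these data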;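 note: plate controls were negative control wells for no effect and 2.5 mM tranylcypromine positive control for full effect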
CYP2C9 act: human CYP2C9 activators, primary screen, biochemical, luminescence; activation factor at 5 µM; recombinant CYP2C9, luciferin-H conversion; stronger effect = higher value; factor 1 = untreated enzyme, 0 = blocked; Cytochrome P450 2C9 (Homo sapiens), P11712; AID 1024, 2008; actives 1.4% (n = 96,000);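 active = activation factor of 2 or more for CYP2C9 at a 5 µM dose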;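 note: 0 = sulfaphenazole-blocked wells and 1 = vehicle-only wells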
Cav32 inh: Cav3.2 calcium influx blockers – cell-based, Fluo-4 calcium fluorescence, FDSS, MLSMR library, primary screen. Voltage-dependent T-type calcium channel subunit alpha-1H (Homo sapiens), O95180. Cav3.2-expressing cells; stronger effect = lower value. B-score at 10 µM. actives 4% (n = 100,000). AID 449739, 2010;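 active = single-dose well whose peak fluorescence ratio is a statistical outlier from its plate by either plate-standardised score or position-corrected B-score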
Numbers without * were called inactive; x = no result given. Shown are actives, neighbours in structure and some others; about 27% of the full set was active somewhere.

SMILES	CYP2C19 act	CYP2C9 inhib	CYP2C19 inh	CYP2C9 act	Cav32 inh
Cc1cc(C)c2nc(N)sc2c1	0.3	32	68*	0.7	-0.68
Nc1ccc(C(=O)c2ccc3c(c2)OCCO3)cc1N	x	x	x	x	1.5
CN(CCO)C1=CC(=O)CC(C)(C)C1	x	x	x	x	0.39
CC1(C)CC(=O)c2sc(N3CCCCC3)nc2C1	0.4	26	58*	0.7	-0.51
CC1CCc2cc(F)ccc2N1C(=O)c1cnc2sccn2c1=O (stereo unspecified)	1	-3	-2	1	0.45
C=C(C)Cn1c(SCC#N)nc2ccccc2c1=O	0.5	45	47	0.6	x
O=S(=O)(/N=S1/CC=CCN1S(=O)(=O)c1ccccc1)c1ccccc1 (stereo unspecified)	1	55*	2	0.4	-0.47
O=C(Nc1ccon1)c1cccc(C(F)(F)F)c1	0.6	2	39	1	0.47
O=C(CCn1c(=O)sc2ccccc21)NCc1ccco1	x	x	x	x	0.2
Cc1csc(NC(=O)CSc2nnc(-c3ccoc3C)n2Cc2ccco2)n1	0.2	88*	85*	0.1	-0.87
COc1ccc(N2C(=O)CCC(C(=O)c3ccccc3)=C2C)cc1	0.1	37	95*	0.6	0.12
Cc1onc(-c2ccccc2)c1C(=O)NC(C)C1CCCO1 (stereo unspecified)	1	4	3	1	-0.45
CO/N=C(\Cn1ncc(N2CCCC2)c(Br)c1=O)c1ccc(Cl)cc1	0.1	86*	89*	0.1	-2.1
CCOC(=O)C1=C(c2ccccc2)NC(=O)NC1c1ccc(N(C)C)cc1 (stereo unspecified)	0.2	9	80*	0.9	-0.049
Cc1ccc(Nc2nc(C(=O)NCCCN3CCOCC3)cs2)cc1	0.7	26	28	0.7	x
CC(=O)c1cccc(NC(=O)NCc2ccco2)c1	0.7	41	30	0.6	0.19
Cc1ccc(OCCN2C(=O)c3ccccc3C2=O)c(C)c1	0.8	-2	23	1	-0.42
Nc1c(C(=O)C2CC2)sc2nc(-c3cccs3)cc(C(F)(F)F)c12	0.8	32	15	0.7	-7.9*
Clc1ccc(OCCSc2ncccn2)cc1	0.7	20	29	0.8	-3.2
CCSc1nc(N2CCOCC2)c2c(c1C#N)CC(C)(C)N(C)C2	0.5	87*	51*	0.1	2.2
O=S(=O)(NCC(c1ccccc1)N1CCNCC1)c1ccc(Cl)cc1 (stereo unspecified)	0.4	5	60*	0.9	-1.1
Cc1ccc(C(N)=S)c(C)c1	x	x	x	x	0.57
O=C(O)C1NCCc2ccccc21 (stereo unspecified)	0.7	74*	32	0.3	-0.18
O=Nc1c2nc3ccccc3n(O)c-2c2ccccc12	0.9	17	14	0.8	-0.58
Cc1ccc(C)c(NS(=O)(=O)c2cc(C(N)=O)ccc2C)c1	0.2	2	76*	1	-0.01
SMILES	CYP2C19 act	CYP2C9 inhib	CYP2C19 inh	CYP2C9 act	Cav32 inh
CCC(Cc1ccccc1)NC(=O)CCn1cccc1 (stereo unspecified)	0.3	66*	66*	0.3	-1.4
Cc1ccc(-c2cnc(NC(=O)c3cccc(Br)c3)s2)c(C)c1	1	33	-3	0.7	-2.1
O=[N+]([O-])c1ccc2nc(-c3ccccc3)n(OCc3ccc(Cl)cc3)c2c1	0.9	18	13	0.8	-4.5*
CCc1nc(SCC(=O)NCC2CCCO2)c2oc3ccccc3c2n1 (stereo unspecified)	0.2	43	77*	0.6	1.4
CC(=O)c1ccc(N2CCN(C(=O)c3cc(C)on3)CC2)cc1	x	x	x	x	0.0017
C/C(CC(O)c1ccc2ccccc2n1)=N/O (stereo unspecified)	1	8	1	0.9	0.15
CCc1c(C)c(C#N)c2nc3ccccc3n2c1N1CCN(c2cc(C)ccn2)CC1	0.8	67*	22	0.3	x
COc1ccc(CCNC(=O)C2CCCN2C(=O)NC2CCCCC2)cc1OC (stereo unspecified)	0.9	6	6	0.9	0.5
COC(=O)c1cc2ccccc2c(=O)s1	0.4	-42	61*	1.4	0.58
Cn1c(NCc2ccco2)nc2c1c(=O)n(Cc1ccc(Br)cc1)c(=O)n2C	0.9	0	6	1	-1.4
O=C(O)C1CCCN(S(=O)(=O)c2ccc(Cl)s2)C1 (stereo unspecified)	1	10	1	0.9	0.65
O=C(Nc1ccc2oc(-c3ccccc3)nc2c1)c1ccc2c(c1)OCCO2	0.5	66*	53*	0.3	0.057
O=C1NC2(CCCCC2)Oc2ccccc21	0.8	-4	24	1	0.17
Cn1cccc1P(=O)(c1cccn1C)c1cccn1C	1.1	-15	-8	1.1	0.25
Cc1cc(NC(=O)CN2CCCC2c2nc3ccccc3s2)no1 (stereo unspecified)	0.8	24	20	0.8	-0.13
O=C(CCCn1c(=S)[nH]c2ccc(Br)cc2c1=O)NCC1CCCO1 (stereo unspecified)	0.9	-38	14	1.4	-0.97
O=C(Nc1ccccc1)c1ccccc1O	0.8	24	19	0.8	-0.096
C=CCNc1sc(C(=O)c2ccccc2)c(N)c1-c1nc2ccccc2s1	0.9	43	9	0.6	-1.4
CCOc1ccc(N(CC(=O)NC2CCCC(C)C2C)S(=O)(=O)c2c(C)noc2C)cc1 (stereo unspecified)	0.9	18	6	0.8	-0.41
CCOC(=O)c1c(NC(=O)Cc2cccs2)sc(C(=O)N2CCCCC2)c1C	0.3	65*	65*	0.3	-2.7
CCCn1cnc2cc(NCc3cccc(OC)c3O)ccc21	0.1	58*	86*	0.4	-0.54
CC(CN(C)Cc1ccccc1)OC(=O)c1ccc2c(c1)OCCO2 (stereo unspecified)	0.7	30	30	0.7	-2.2
COCCNC(=O)c1noc2c1CCc1cc(OC)ccc1-2	0.8	59*	20	0.4	1.2
COc1ccc(CSc2nnc(N)s2)cc1F	0.3	19	69*	0.8	0.39
O=C(CN(c1ccc(Cl)c(Cl)c1)S(=O)(=O)c1ccccc1)N1CCc2ccccc2C1	0.1	50*	89*	0.5	-5.4*
CCOc1[nH]n(-c2ccccc2)c(=O)c1C=Nc1ccc(Cl)cc1	1.2	1	-22	1	-0.11
CSc1nc(N(C)NC(=O)c2ccc(Cl)cc2)c2ccccc2n1	1	17	0	0.8	-0.04

Screening results: PubChem, several laboratories
